Hsp70 act: Hsp70 transcriptional activators, primary screen, cell-based, HeLa, Hsp70 promoter luciferase, luminescence, 10 µM; activation, % at 10 µM; hit rate 0.04% among 200,000; HeLa Hsp70 promoter luciferase reporter; scaled: vehicle 0, proteasome-inhibitor control 100%; AID 1203, 2008;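 active = activation above the mean across all tested compounds plus 3 SD, cutoff set per campaign, cut at about 5.5% in these data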
AI-2 QS modul: Vibrio harveyi AI-2 quorum sensing modulators, primary screen, JMH597 strain, luminescence/OD600 ratio; Vibrio harveyi JMH597 AI-2 luminescence/OD600 ratio, 9 h; active compounds read low; strain lacks LuxN and CqsS sensors; 0 = neutral-control median; activity change, % at 7.5 µM; hit rate 0.4% among 300,000; AID 2094, 2009; in the data active = activity change below about -75%, passing the limit was not always enough; inconclusive = no clear call, values can overlap the other calls;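 also: luminescence divided by OD600 gain over 9 h not by final OD600 alone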
S1P3 antagonist: S1P3 receptor antagonists, primary screen, cell-based; Sphingosine 1-phosphate receptor 3 (Homo sapiens), Q99500; CHO S1P3 NFAT-BLA reporter, FRET fluorescence, antagonist mode; inhibition, % at 4.98 µM; hit rate 0.27% among 170,000; AID 485, 2006;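 active = inhibition above the plate cutoff, the mean inhibition of test wells on that plate plus 3 SD, cut at about 28% in these data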;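 also: cells challenged with S1P at its EC80 of 0.8 µM; blue over green emission ratio from cleaved BLA substrate after 4 h stimulation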
S1P4 antagonist: S1P4 receptor antagonists, primary screen, cell-based; Sphingosine 1-phosphate receptor 4 (Homo sapiens), O95977; S1P4-expressing cells, antagonist mode, reporter read-out; inhibition, % at 4.98 µM; hit rate 0.26% among 220,000; AID 1510, 2009; in the data active = inhibition above about 29%
Target sequence (O95977 whole entry, looked up): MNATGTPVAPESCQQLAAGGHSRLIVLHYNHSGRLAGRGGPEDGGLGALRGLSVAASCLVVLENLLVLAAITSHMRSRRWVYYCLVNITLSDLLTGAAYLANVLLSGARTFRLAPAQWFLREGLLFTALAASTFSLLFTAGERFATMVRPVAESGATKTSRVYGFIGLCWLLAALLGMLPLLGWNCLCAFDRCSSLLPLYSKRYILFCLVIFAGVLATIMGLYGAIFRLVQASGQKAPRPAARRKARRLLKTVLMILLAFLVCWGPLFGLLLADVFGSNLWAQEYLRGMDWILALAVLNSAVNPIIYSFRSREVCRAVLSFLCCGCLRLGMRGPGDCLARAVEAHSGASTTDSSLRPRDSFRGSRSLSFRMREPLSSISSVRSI
S1P4 agonist: S1P4 receptor agonists, primary screen, cell-based; Sphingosine 1-phosphate receptor 4 (Homo sapiens), O95977; S1P4-expressing cell line, agonist reporter assay; activation, % at 4.98 µM; hit rate 0.35% among 220,000; in the data active = activation above about 11%
S1P4 antag conf: S1P4 receptor antagonists, human, confirmation, cell-based; S1P4-expressing cell line, antagonist mode, reporter read-out; shares compounds with S1P4 antagonist; inhibition, % at 4.98 µM; hit rate 71% among 520; in the data active = inhibition above about 30%
S1P1 antag: S1P1 receptor antagonists, human, counter-screen for S1P4 antagonist project, cell-based | cell-based S1P1 antagonist counterscreen, inhibition | shares compounds with S1P4 antagonist | AID 1564, 2009 | inhibition, % at 4.98 µM | hit rate 37% among 520; in the data active = inhibition above about 40%;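 also: receptor stimulated with S1P near its EC80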
Target sequence (P21453 whole entry, looked up): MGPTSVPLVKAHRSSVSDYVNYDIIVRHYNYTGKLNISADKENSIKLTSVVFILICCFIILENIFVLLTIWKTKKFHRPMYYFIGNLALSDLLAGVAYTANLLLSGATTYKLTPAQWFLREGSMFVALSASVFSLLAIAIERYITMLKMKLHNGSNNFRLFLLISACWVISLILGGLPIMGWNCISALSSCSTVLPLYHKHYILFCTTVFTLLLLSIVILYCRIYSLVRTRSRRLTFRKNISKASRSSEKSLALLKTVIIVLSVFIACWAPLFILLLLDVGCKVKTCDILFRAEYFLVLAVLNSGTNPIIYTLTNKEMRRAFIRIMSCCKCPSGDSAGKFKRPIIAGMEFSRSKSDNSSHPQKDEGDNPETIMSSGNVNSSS
JMH597 growth rt: Vibrio harveyi growth inhibition, confirmation, counter-screen for AI-2 quorum sensing project, JMH597 strain, OD600 absorbance. shares compounds with AI-2 QS modul. 9 h; lacks LuxN and CqsS sensors. growth inhibition, % at 7.5 µM. hit rate 1% among 750. AID 2726, 2010;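 active = every replicate shows growth inhibition above 50%; inconclusive = at least half, but not all, replicates pass that cutoff; inactive = fewer than half of replicates pass it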
BB721 const-QS lum: luminescence inhibition in constitutive-on V. harveyi, confirmation, counter-screen for LuxS inhibitor project, strain BB721, luminescence readout; shares compounds with AI-2 QS modul; Vibrio harveyi BB721 luminescence, 9 h; inhibition, % at 7.5 µM; hit rate 95% among 750; AID 2727, 2010;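 active = inhibition above about 80% in every replicate, not just on average, limit read from the data; inconclusive = at least half of replicates past the limit, but not all; inactive = fewer than half of replicates past the limit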
BB721 growth: growth inhibition of V. harveyi BB721, confirmation, cytotoxicity control for AI-2 quorum sensing inhibitors, strain BB721, absorbance OD600 | Vibrio harveyi BB721 growth, 9 h | hit rate 3% among 750 | growth inhibition, % at 7.5 µM | shares compounds with AI-2 QS modul;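 active = every replicate shows growth inhibition above 50%; inconclusive = at least half but not all replicates above 50% inhibition; inactive = under half of replicates above 50% inhibition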
AI-2 QS JMH597: Vibrio harveyi AI-2 signaling luminescence modulation – JMH597 strain, confirmation. shares compounds with AI-2 QS modul. hit rate 97% among 750. AID 2736, 2010. Vibrio harveyi JMH597 AI-2 quorum sensing luminescence, 9 h; luxN and CqsS knockout, AI-2 only. inhibition, % at 7.5 µM;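 active = every replicate shows more than 75% inhibition of signal versus neutral control wells; inconclusive = half to three quarters of replicates exceed 75% inhibition; inactive = fewer than half of replicates exceed 75% inhibition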
A number is an active result; . = inactive; ? = inconclusive; / = no result given. Compounds with a hit are over-represented: about 0.97% of the library has one in this group of screens.

SMILES | Hsp70 act | AI-2 QS modul | S1P3 antagonist | S1P4 antagonist | S1P4 agonist | S1P4 antag conf | S1P1 antag | others
CCN1CCN(c2cc(C)c3cc(NC(=O)c4cccc(OC)c4)ccc3n2)CC1 | / | . | . | . | . | / | /
Cc1ccc(C)c(N(C(=O)Cn2nnc3ccccc32)C(C(=O)NCc2ccco2)c2ccncc2)c1 (stereo not drawn) | . | . | . | 34 | . | . | .
O=C(Nc1nc(=O)c2ccccc2s1)c1ccccc1 | . | . | / | 36 | . | . | .
O=C(COC(=O)c1ccncc1)NCc1ccccc1 | . | . | . | . | . | / | /
CC(=O)Nc1nc(=O)c2ccccc2s1 | . | . | . | . | . | / | /
CSc1ccc(CN(C)C(=O)C23CC4CC(CC(Cl)(C4)C2)C3)cc1 | / | . | / | / | / | / | /
Cc1ccc(S(=O)(=O)CCN2C=CC(C(F)(F)F)=NCC2)cc1 | / | . | . | 33 | . | . | .
O=C(NCc1cccnc1)/C(=C/c1ccc(-c2cccc(Cl)c2)o1)S(=O)(=O)c1ccccc1 | . | . | / | 65 | . | 105 | 72
O=C(Nc1ccc(S(=O)(=O)N2CCCC2)cc1)C1COc2ccccc2O1 (stereo not drawn) | . | ? | . | . | . | / | / | JMH597 growth rt=.;BB721 const-QS lum=93;BB721 growth=.;AI-2 QS JMH597=99
CCn1c(CNc2ccc(C)cc2)nnc1SCC(=O)NCc1ccccc1 | . | . | . | . | . | / | /
CCCc1ccc(-c2ccc(/C=C/C(=O)O)cc2)nc1 | . | . | . | . | . | / | /
NS(=O)(=O)c1ccc(NC(=O)Nc2ccc3c(c2)OCO3)cc1 | / | . | / | / | / | / | /
O=C1c2cccc3c([N+](=O)[O-])ccc(c23)C(=O)N1Cc1cccnc1 | . | . | . | 72 | . | 95 | 42
Cc1ccc(C(C)NC(=O)c2cc3cc(Br)ccc3oc2=N)cc1 (stereo not drawn) | / | . | / | / | / | / | /
O=C(NCc1ccncc1)NC1CCCCC1 | . | . | . | . | . | / | /
CN1CCN(NC(=O)c2cc(S(=O)(=O)Nc3ccc(Cl)cc3)ccc2Cl)CC1 | / | . | . | . | . | / | /
COc1cccc(N=Nc2c(N)[nH]n3c(=O)c4c(nc23)CCCC4)c1 | . | . | . | . | . | / | /
O=C(NCCc1c[nH]c2ccccc12)c1ccc(F)cc1F | / | -82 | / | / | / | / | / | JMH597 growth rt=.;BB721 const-QS lum=95;BB721 growth=.;AI-2 QS JMH597=97
O=C1CN(c2ccc(Cl)cc2)C2(CCCCC2)S1 | . | . | . | . | . | / | /
CC(C)(C)c1ccc(C(O)CCCN2CCC(C(O)(c3ccccc3)c3ccccc3)CC2)cc1 (stereo not drawn) | . | . | . | 33 | . | . | .
COc1ccc(S(=O)(=O)N2CCCOC2CNC(=O)C(=O)NCCCN2CCOCC2)cc1C (stereo not drawn) | / | . | / | / | / | / | /
O=[N+]([O-])c1ccc(-n2nnnc2-c2ccccc2)cc1 | . | . | . | . | . | / | /
Cc1cccc(NC(=O)COc2ccccc2C(=O)NC(C)c2ccccc2)c1 (stereo not drawn) | / | . | / | / | / | / | /
COc1ccc(C(=O)c2c(C(F)(F)F)oc3c2C(=O)c2ccccc2C3=O)cc1OC | . | . | / | 33 | . | 71 | 57
CN(C)S(=O)(=O)c1ccc(NC(=O)C2COc3ccccc3O2)cc1 (stereo not drawn) | . | -89 | . | . | . | / | / | JMH597 growth rt=.;BB721 const-QS lum=96;BB721 growth=.;AI-2 QS JMH597=98
SMILES | Hsp70 act | AI-2 QS modul | S1P3 antagonist | S1P4 antagonist | S1P4 agonist | S1P4 antag conf | S1P1 antag | others
O=C1CCCC(=O)N1c1ccc(Oc2ccc(Cl)cc2)cc1 | . | -84 | . | . | . | / | / | JMH597 growth rt=.;BB721 const-QS lum=89;BB721 growth=.;AI-2 QS JMH597=92
O=C(CCN1C(=O)[C@@H]2Cc3ccccc3CN2C1=O)N[C@@H](Cc1ccccc1)C(=O)O | / | . | / | / | / | / | /
O=C(CCl)Nc1cc(SCC(O)CO)cc([N+](=O)[O-])c1 (stereo not drawn) | . | . | . | 39 | . | 112 | 102
CCCCC(CC)c1nnc(NC(=O)c2cccs2)s1 (stereo not drawn) | . | . | . | 29 | . | . | .
O=[N+]([O-])c1ccc(Sc2cccc[n+]2[O-])c2nonc12 | / | -129 | . | 91 | . | 114 | .
Cc1nn(-c2ccccc2)c2c1C(c1ccc(O)c(O)c1)N1C(=N2)C(Nc2ccccc2)=Nc2ccccc21 (stereo not drawn) | . | . | / | 51 | . | 70 | 65
O=C(Nc1ccc(F)c(F)c1)C1=COCCO1 | / | . | / | / | / | / | /
CN(Cc1ccco1)S(=O)(=O)c1ccc(CN2C(=O)c3cccnc3C2=O)s1 | / | . | / | / | / | / | /
Cc1c(O)ccc(NC(=O)/C=C/c2ccccc2)c1C | . | . | . | 57 | . | 61 | .
c1ccc(C2=Nn3c(Cn4nnc5ccccc54)nnc3SC2)cc1 | / | . | . | . | . | / | /
CC(C)CCOc1cccc(OCC(=O)Nc2ccncc2)c1 | / | . | / | / | / | / | /
O=C(NCCc1c[nH]c2ccccc12)c1ccc(Cl)cc1 | / | -85 | / | / | / | / | / | JMH597 growth rt=.;BB721 const-QS lum=93;BB721 growth=.;AI-2 QS JMH597=95
Cc1nnc(SCCn2c(N3CCCCC3)nc3c2c(=O)n(C)c(=O)n3C)s1 | . | . | . | . | . | / | /
C=C1C(=O)C=C2CN(C(=O)c3ccccc3)[C@@](Cc3ccc(F)cc3)(C(=O)OC)[C@@H]12 | . | . | . | 60 | . | 119 | 143
O=C(Nc1nnc(-c2cccs2)o1)C1CC1 | . | . | . | 31 | . | . | .
COc1ccc(C(=O)NCCc2c[nH]c3ccccc23)cc1 | / | . | / | / | / | / | /
N/C(=N/OC(=O)c1ccc(Cl)cc1)c1ncc([N+](=O)[O-])s1 | / | . | . | . | . | / | /
